Reference: PubChem BioAssay
“And” between values parts separate entries of the source, which are not always exact repeats. Equal values may be shown once.

Tests used:
[1] = test system: Human papillomavirus type 1a protein E7 (residues 44-93); assay: HPV1a E7 fragment binders on microarrays, primary screen, biochemical, small-molecule microarray, residues 44-93, 635 nm fluorescence (AID 1108); settings: small-molecule microarray binding, fluorescence 635 nm; higher = more signal;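 further: E7 fragment applied at 1 µg/mL in TBST for 1 h at 4 C; score combines spot fluorescence with its signal to noise ratio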
[2] = modulators of HCV replicon luciferase signal, primary screen, HCV replication inhibitor project, Huh7 cells, luciferase reporter (AID 1109); settings: 48 h, higher = more signal;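 further: huh7 hepatoma cells harbouring a luciferase neomycin HCV replicon reporter; luciferase luminescence as measure of HCV replicon replication; test concentration not given here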
[3] = target: Left-right determination factor 2 (Homo sapiens) (UniProt O00292); assay: LEFTY2 binders on small-molecule microarrays, primary screen, biochemical, small-molecule microarray, 635 nm fluorescence scan (AID 1110); settings: LEFTY2 binding, higher = more signal
[4] = target: Calmodulin-1 (Homo sapiens) (UniProt P0DP23); assay: CALM1 binders on microarrays, EGTA buffer, profiling panel, biochemical, small-molecule microarray, Cy5-labelled CALM1 (AID 1111); settings: Cy5-CALM1 binding fluorescence, higher = more signal;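 further: labelled calmodulin applied in Tris saline Tween buffer holding calcium plus EGTA and DTT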
[5] = target: Calmodulin-1 (Homo sapiens) (UniProt P0DP23); assay: calcium-bound CALM1 binders on microarrays, profiling panel, artefact control for SMM control-protein annotation, biochemical, small-molecule microarray, Cy5-labelled CALM1, plus calcium (AID 1112); settings: Cy5-CALM1 binding fluorescence, higher = more signal;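 further: score merges spot fluorescence with signal to noise from triplicate slides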
[6] = small-molecule microarray binders of probe aWnt5a, primary screen, biochemical, biotinylated probe, 635/667 nm fluorescence (AID 1113); settings: higher = more signal;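 further: score merges 667 nm fluorescence intensity with signal-to-noise per printed feature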
[7] = small-molecule microarray binders of probe aShh, primary screen, biochemical, biotinylated probe, 635/667 nm fluorescence (AID 1114); settings: higher = more signal;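 further: probe is biotin-labelled aShh protein from a stem cell growth factor screen; measures binding of labelled protein to compounds printed on the slide; score merges feature fluorescence at 667 nm with signal-to-noise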
[8] = small-molecule microarray binders of probe aNog, primary screen, biochemical, biotinylated probe, 635/667 nm fluorescence (AID 1115); settings: higher = more signal;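 further: probe is biotinylated aNog protein used at 0.15 µg/mL for 1 h at 4 C; z-score combines 667 nm fluorescence of each spot with its signal to noise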
[9] = target: Torsin-1A-interacting protein 1 (Homo sapiens) (UniProt Q5JTV8); assay: LAP1 binders from COS7 cell lysate, primary screen, small-molecule microarray, 635/667 nm fluorescence (AID 1116); settings: COS7-hLAP1 lysate binding, 635 nm fluorescence, higher = more signal
[10] = target: Alpha-bungarotoxin (Bungarus multicinctus) (UniProt P60615); assay: alpha-bungarotoxin binders on microarray, profiling panel, artefact control for SMM control protein annotation, biochemical, small-molecule microarray, Alexa647 label, 635/667 nm fluorescence (AID 1117); settings: alpha-BTX-A647 binding fluorescence, higher = more signal
Chain of Alpha-bungarotoxin (Bungarus multicinctus) (P60615 whole entry, looked up): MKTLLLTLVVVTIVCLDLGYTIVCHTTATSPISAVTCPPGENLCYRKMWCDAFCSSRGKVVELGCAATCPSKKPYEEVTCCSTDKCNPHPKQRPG

Chain of Torsin-1A-interacting protein 1 (Homo sapiens) (Q5JTV8 whole entry, looked up): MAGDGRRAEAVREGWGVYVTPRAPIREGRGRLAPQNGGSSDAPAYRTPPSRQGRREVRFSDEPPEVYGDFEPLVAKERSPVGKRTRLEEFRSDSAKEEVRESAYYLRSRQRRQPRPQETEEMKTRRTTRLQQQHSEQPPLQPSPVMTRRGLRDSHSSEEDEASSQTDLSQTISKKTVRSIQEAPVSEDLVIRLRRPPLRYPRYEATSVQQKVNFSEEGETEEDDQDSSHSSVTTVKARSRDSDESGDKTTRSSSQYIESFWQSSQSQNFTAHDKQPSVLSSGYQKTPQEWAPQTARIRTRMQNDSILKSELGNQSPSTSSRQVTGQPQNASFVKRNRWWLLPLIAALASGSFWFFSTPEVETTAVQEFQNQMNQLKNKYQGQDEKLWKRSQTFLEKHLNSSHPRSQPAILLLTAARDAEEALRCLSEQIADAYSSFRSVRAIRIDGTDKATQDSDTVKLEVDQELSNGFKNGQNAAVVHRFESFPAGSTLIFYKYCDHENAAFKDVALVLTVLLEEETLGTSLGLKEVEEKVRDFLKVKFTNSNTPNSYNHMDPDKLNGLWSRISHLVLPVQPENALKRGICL
Chain of Left-right determination factor 2 (Homo sapiens) (O00292 whole entry, looked up): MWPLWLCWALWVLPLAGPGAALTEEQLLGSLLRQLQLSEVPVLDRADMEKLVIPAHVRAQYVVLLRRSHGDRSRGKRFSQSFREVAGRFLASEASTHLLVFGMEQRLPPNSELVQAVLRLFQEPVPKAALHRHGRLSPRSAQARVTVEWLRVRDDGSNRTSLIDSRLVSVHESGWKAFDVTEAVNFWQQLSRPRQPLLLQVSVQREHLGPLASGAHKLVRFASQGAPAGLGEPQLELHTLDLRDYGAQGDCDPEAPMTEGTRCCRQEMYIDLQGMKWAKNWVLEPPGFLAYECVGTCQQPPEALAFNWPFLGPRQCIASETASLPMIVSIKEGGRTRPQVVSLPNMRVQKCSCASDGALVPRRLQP

SMILES	composite z-score [1]	z-score [2]	composite z-score [3]	composite z-score [4]	composite z-score [5]	composite z-score [6]	composite z-score [7]	composite z-score [8]	composite z-score [9]	composite z-score [10]
C[N+](C)(C)CCCCCCNC(=O)[C@H]1C[C@H]2C(=O)N[C@@H](CCCC[N+](C)(C)C)C(=O)N2[C@H]1c1cccc(OCCO)c1	0.519 and 0.362	1.38 and 1.18	1.35 and 1.04	-0.742 and -0.31	-0.458 and 0.0972	-0.0981 and -0.0478	-0.291 and -0.167	-0.0855 and 0.304	0.953 and 0.544	0.433 and -0.3
CCOC(=O)CCN1C(=O)[C@H]2[C@H]3[C@H](O)[C@H](O)CC(=NNC(=O)OCC)[C@@H]3CC[C@H]2C1=O	0.582	0.374	0.354	0.0089	-1.05	0.0511	-0.273	0.0234	-0.0895	0.353
CCOC(=O)C[C@H]1[C@H](OC(=O)c2ccccc2-c2ccccc2)[C@@H](NC(=O)Cc2ccc(OC)cc2)c2cc(OCCCO)ccc2N1C(=O)Cc1ccc(OC)cc1	0.361 and -0.687	-0.912 and -0.962	0.422 and -0.519	1.11 and -0.163	0.971 and -0.309	-0.0346 and -0.0107	0.412 and -0.0977	0.811 and 0.467	0.477 and 0.415	0.873 and 0.224
C=CCN(C(=O)C1N(C(C)(C)CO)C(=O)C2C(C(=O)O)C3C=CC21O3)c1ccc(OC)cc1 (stereo not given)	-0.391 and -1.24	1.82 and -0.0108	-2 and -4.13	-0.547 and -0.928	0.455 and -0.116	-0.256 and -0.116	0.0611 and -0.283	0.265 and -0.0827	1.86 and -0.125	-2.34 and -2.48
Cc1ccc(S(=O)(=O)N[C@H]2COC(=O)[C@@H](C)COC(=O)[C@H](C)NC(=O)CC=C[C@H]2C)cc1	-0.799	-0.128	0.715	-0.82	-0.994	0.027	0.0538	-0.234	1.09	-0.458
CO[C@H]1COC(=O)CC=C[C@@H](C)COC(=O)[C@H](CCSC)NC(=O)CC=C[C@@H]1C	-0.467 and -0.849	-0.0216 and -0.567	1.6 and 1.71	-0.957 and -2.78	-1.75 and -3.46	-0.136 and -0.197	-0.138 and -0.34	-0.385 and -0.754	0.995 and 0.363	-0.933 and -1.69
CC(C)=CCCC(C)=CCON=C1C[C@@H](O)[C@@H](O)[C@@H]2[C@@H]3C(=O)N([C@@H](C)c4ccccc4)C(=O)[C@@H]3CC[C@H]12	0.893	-0.745	0.773	-0.282	-0.782	-0.0644	0.265	-0.44	0.166	0.417
C=CCN(CCCCC)C(=O)C1N(c2ccc(CCO)cc2)C(=O)C2C(C(=O)O)C3C=CC21O3 (stereo not given)	-0.351 and -0.928	0.471 and -0.235	-2.25 and -3.05	-1.51 and -0.989	-0.455 and -0.143	-0.23 and -0.316	-0.0769 and -0.0866	-0.387 and -0.332	0.143 and 0.422	-2.97 and -1.37
C=CC[C@@H](O)c1ccc(O)c(F)c1	-0.612 and -0.685	-0.947 and 0.848	-2.46 and -1.47	-0.75 and -1.41	0.0576 and -0.0804	-0.0399 and -0.278	-0.332 and -0.124	-0.116 and -0.62	-0.635 and -0.47	-1.9 and -2.33
COC(=O)C1=C(C)N(Cc2ccccc2)[C@]23O[C@](C(=O)OC)(C(=O)N2[C@@H]1c1ccccc1)[C@H]1CCCC(=O)[C@H]13	-0.525 and 0.155	-3.35 and -1.15	0.877 and 0.588	-0.127 and -0.222	0.0491 and -0.499	-0.0792 and -0.0462	-0.0146 and -0.0553	-0.275 and -0.367	0.206 and 0.139	0.787 and 0.0026
C=CCN(C(=O)C1N(c2ccc(CCO)cc2)C(=O)C2C(C(=O)O)C3C=CC21O3)c1ccc(OC)cc1 (stereo not given)	-0.178 and -3.84	0.174 and 0.383	-1.59 and -1.27	-0.394 and -0.181	-0.702 and 0.0188	-0.154 and -0.285	0.0899 and -0.239	-0.172 and 0.0343	-0.447 and 0.206	-0.102 and -0.62
C[C@@H]1CC[C@H]2C(=O)O[C@H](CN=[N+]=[N-])CN2[C@H]1c1ccc(Br)cc1	-0.322 and -0.172	-0.0944 and 0.335	0.0584 and 0.213	-0.425 and -0.201	-0.306 and -0.544	-0.124	-0.174 and -0.0769	0.0078 and -0.196	-0.21 and 0.116	0.089 and 0.397
C=CCN(Cc1ccccc1)C(=O)C1N(c2ccc(CCO)cc2)C(=O)C2C(C(=O)O)C3C=CC21O3 (stereo not given)	-0.864 and -3.61	0.677 and 0.514	-2.68 and -3.26	-0.279 and -1.04	0.428 and -0.184	-0.195 and -0.0792	0.149 and -0.0035	-0.152 and 0.784	-0.958 and -1.58	-1.48 and 0.899
C=C[C@H](C)[C@H](O)c1ccc(O)c2ccccc12	-0.523 and -0.557	-1.28 and -0.876	-0.796 and -0.399	-1.09 and -1.04	-0.75 and -1.04	-0.244 and -0.12	-0.0769 and -0.138	-0.37 and -0.46	0.159 and -0.0387	0.594 and -0.204
C=CCN(C(=O)C(c1cccs1)N(C(=O)/C=C\C(=O)O)C(C)(C)CO)c1ccc(OC)cc1 (stereo not given)	-0.759 and -0.652	0.0435 and 2.82	-1.77 and -2.47	0.459 and -0.933	0.891 and 0.235	-0.0455 and -0.166	-0.138 and -0.0626	0.162 and 0.292	0.588 and 1.06	-2.1 and -1.16
C=CCN(C(=O)C(c1cccs1)N(C(=O)/C=C\C(=O)O)C(C)(C)CO)C(C)(C)C (stereo not given)	-0.453 and -0.0211	-0.0094 and 0.0766	-2.3 and -1.73	-0.243 and -0.782	-0.403 and 0.164	-0.124 and -0.197	-0.0553 and -0.0769	0.945 and 0.25	0.78 and -0.351	0.489 and 0.895
C[C@@H](ON=C1[C@H]2CCn3c(=O)n(-c4ccccc4)c(=O)n3[C@H]2[C@H](O)[C@@H]2O[C@H]12)c1cn([C@H](CO)Cc2ccccc2)nn1	0.46	-3.71	0.605	0.0208	-0.549	-0.148	-0.358	-0.364	-0.0609	0.24
COC(=O)C1=C(C)N(Cc2ccccc2)C2=C(C(=O)c3ccccc3)[C@H](c3ccccc3)[C@@](O)(C(=O)OC)C(=O)N2[C@@H]1c1ccccc1	1.15 and 0.774	-2.05 and 0.964	0.32 and 0.577	0.046 and -0.136	-0.373 and -0.51	-0.176 and -0.1	-0.137 and -0.0626	-0.31 and 0.0197	0.202 and 0.17	-0.115 and -0.0752
O=C1C[C@]2(c3ccc([N+](=O)[O-])cc3)C(=O)N(Cc3ccccc3)c3cc(CO)ccc3[C@H]2N1C1CCCCC1	0.986 and 0.622	-0.107 and -2.97	-1.1 and 0.586	-0.135 and 1.19	-0.195 and 0.163	-0.0546 and -0.0556	0.0611 and 0.393	-0.262 and 0.344	0.395 and -0.136	0.0277 and -0.0515
COC(=O)[C@@]1(Cc2ccc(F)cc2)[C@H]2c3cc(C(=O)N4CCCC4)n(Cc4c(CO)[nH]cc(C)c4=O)c3C[C@H]2CN1C(=O)c1ccccc1	0.866 and 0.952	-1.31 and -1.38	-0.0537 and -0.837	1.41 and 0.252	0.249 and 0.299	1.02 and 0.132	2.2 and 0.182	2.71 and 1.27	0.959 and 1.72	0.234 and -0.124
CCN1C(=O)[C@H]2[C@H]3[C@H](O)[C@H](O)CC(=NNC(=O)OCc4ccc(OC)cc4)[C@H]3CC[C@H]2C1=O	-0.432	0.182	0.261	-0.222	0.161	0.0597	0.0611	0.664	0.537	0.379
COCn1c2ccccc2c2nnc(C(C)=O)nc21	-0.421 and 0.238	-0.366 and 0.141	0.486 and 0.305	-0.338 and -0.015	-0.462 and -0.409	-0.182 and -0.124	-0.282 and -0.0769	-0.294 and -0.158	0.184 and 0.0111	0.0727 and 0.378
CON(C)C(=O)c1nnc2c3ccccc3n(S(=O)(=O)c3ccc(C)cc3)c2n1	0.652 and 1.1	1.78 and 1.38	0.755 and 0.321	0.761 and -0.142	-0.318 and -1.11	-0.0748 and -0.006	-0.223 and 0.0022	-0.373 and 0.0369	0.637 and 0.223	0.787 and 0.219
C=C[C@@H](C)[C@H](O)c1ccc(O)c2ccccc12	-0.54 and -1.74	-0.857 and -0.0113	0.265 and -0.863	-1.27 and -1.29	-1.21 and -1.19	-0.224 and -0.283	-0.0035 and -0.0709	-0.157 and -0.299	-0.444 and -0.659	-0.286 and -0.508
Cc1ccc(S(=O)(=O)N[C@@H]2COC(=O)CC=C[C@@H](C)[C@@H]3C=C[C@H](O)[C@@H](COC(=O)CC=C[C@H]2C)O3)cc1	-0.813 and -0.0304	-0.606 and -1.32	1.21 and 0.343	-0.657 and -0.267	-1.1 and -0.778	-0.172 and -0.0044	-0.0977 and -0.0035	-0.0965 and -0.116	0.11 and 0.433	-0.268 and 0.391
